Unmarked numbers belong to inactive results. Active and inactive are the calls of the source.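 Rule for the calls, unless noted: active = mean inhibition above 46.5%, the solvent-only control mean plus 3 SD; inactive = the rest.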
What was measured:
[1] = tested on: transactivating tegument protein VP16 (Human herpesvirus 1); assay: compounds suppressing VP16-driven luciferase signal – cell-based, luminescence, single concentration, counter-screen for SRC2 inhibitor project (AID 652007; in the data active = inhibition above about 36%); settings: cell-based VP16 transactivation luciferase reporter, at 8.9 µM, stronger effect = higher value
[2] = target: Nuclear receptor coactivator 2 (Homo sapiens) (UniProt Q15596); assay: inhibition of GAL4-SRC2 driven luciferase expression – cell-based, luminescence, HEK293, triplicate, confirmation (AID 652008); settings: HEK293 GAL4-SRC2 luciferase reporter, at 8.9 µM, stronger effect = higher value;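 note: 0% = DMSO-treated cells and 100% = Gossypol at 36 µM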
Sequence of Nuclear receptor coactivator 2 (Homo sapiens) (Q15596 whole entry, looked up, the tested form may be a part): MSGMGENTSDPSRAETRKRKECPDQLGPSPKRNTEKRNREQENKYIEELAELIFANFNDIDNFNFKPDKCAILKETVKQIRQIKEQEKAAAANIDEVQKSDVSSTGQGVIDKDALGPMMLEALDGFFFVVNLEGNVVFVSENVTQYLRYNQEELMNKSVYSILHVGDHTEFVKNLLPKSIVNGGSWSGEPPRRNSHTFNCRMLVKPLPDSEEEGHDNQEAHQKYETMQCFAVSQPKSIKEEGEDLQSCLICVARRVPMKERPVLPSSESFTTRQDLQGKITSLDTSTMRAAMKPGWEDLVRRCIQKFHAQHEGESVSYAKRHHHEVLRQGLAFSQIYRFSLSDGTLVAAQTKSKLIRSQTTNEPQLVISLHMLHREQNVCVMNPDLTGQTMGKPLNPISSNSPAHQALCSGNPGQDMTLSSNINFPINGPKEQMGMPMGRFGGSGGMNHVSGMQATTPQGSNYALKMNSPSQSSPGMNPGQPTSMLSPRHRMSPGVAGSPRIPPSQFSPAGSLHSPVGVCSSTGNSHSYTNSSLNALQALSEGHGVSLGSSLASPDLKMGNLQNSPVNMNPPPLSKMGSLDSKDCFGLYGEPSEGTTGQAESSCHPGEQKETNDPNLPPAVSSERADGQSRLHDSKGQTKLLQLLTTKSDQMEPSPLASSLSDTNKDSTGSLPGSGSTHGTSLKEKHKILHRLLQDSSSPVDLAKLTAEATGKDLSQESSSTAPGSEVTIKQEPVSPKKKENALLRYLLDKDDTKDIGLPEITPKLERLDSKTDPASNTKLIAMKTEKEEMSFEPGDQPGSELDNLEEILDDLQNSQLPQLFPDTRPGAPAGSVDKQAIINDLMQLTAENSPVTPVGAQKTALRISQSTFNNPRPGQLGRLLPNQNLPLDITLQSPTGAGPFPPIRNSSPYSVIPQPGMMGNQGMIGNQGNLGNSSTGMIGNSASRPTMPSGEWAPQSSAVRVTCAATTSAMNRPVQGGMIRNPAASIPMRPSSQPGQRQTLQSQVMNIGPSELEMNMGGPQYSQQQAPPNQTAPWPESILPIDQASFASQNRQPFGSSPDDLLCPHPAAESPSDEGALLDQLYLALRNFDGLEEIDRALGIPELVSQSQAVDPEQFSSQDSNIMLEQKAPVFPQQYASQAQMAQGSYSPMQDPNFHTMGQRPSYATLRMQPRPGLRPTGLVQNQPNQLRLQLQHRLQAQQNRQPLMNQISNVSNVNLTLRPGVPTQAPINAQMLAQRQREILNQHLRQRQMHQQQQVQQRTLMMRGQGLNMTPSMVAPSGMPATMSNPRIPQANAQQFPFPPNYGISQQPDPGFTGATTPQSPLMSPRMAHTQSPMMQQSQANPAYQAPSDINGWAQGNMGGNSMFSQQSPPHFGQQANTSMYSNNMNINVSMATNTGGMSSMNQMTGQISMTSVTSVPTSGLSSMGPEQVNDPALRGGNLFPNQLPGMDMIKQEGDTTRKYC

SMILES	inhibition [1]	inhibition [2]
O=C(Nc1nnc(SCCN2CCOCC2)s1)C1CC(=O)N(c2ccccc2)C1 (stereo unspecified)	1.56%	-15.8%
CC(=O)CC[C@@H]1CC[C@]2(CCCN(S(C)(=O)=O)C2)O1	-18.6%	-4.54%
COc1ccc(O)c(/C=N/NC(=O)c2ccc(CSc3nc(C)cc(C)n3)cc2)c1	0.19%	26.4%
CCN(CC)c1ccc(/C=N/Nc2nn[nH]n2)cc1	-13.6%	43.4%
CCc1ccc(/C=C2\SC(=S)N(CCCC(=O)N3CCN(C)CC3)C2=O)cc1	-9.42%	11.9%
CCc1cc(CNC(=O)c2ccc3nc(Cc4ccc(OC)c(OC)c4)oc3c2)on1	9.61%	26.6%
Nc1ccc(C(=O)N2CCN(S(=O)(=O)c3ccc4c(c3)OCCO4)CC2)cc1[N+](=O)[O-]	2.71%	40.5%
C=C(C)C(=O)OC1(C(F)(F)F)Oc2cc(C)ccc2NC1=O (stereo unspecified)	-6.48%	17.5%
O=C1C=CC2C3C(=O)N(c4ccccc4)C(=O)C3C1N2Cc1ccccc1 (stereo unspecified)	30.5%	65.9% (active)
Cc1ccc(C2(CCNCc3ccco3)CCOC(C(C)C)C2)cc1 (stereo unspecified)	-11.6%	-20.8%
Nn1c(SCC(=O)Nc2cccc3ccccc23)nnc1-c1cc(-c2ccc(Cl)cc2)n[nH]1	51% (active)	15.4%
O=C(Nc1nccs1)c1cc([N+](=O)[O-])ccc1Cl	12.7%	42.9%
CCOC(=O)C1CCCCN1C(=O)CCc1c(C)nc2cc(-c3ccccc3)nn2c1C (stereo unspecified)	-0.8%	70.2% (active)
CN(C)CCCN(C(=O)CCOc1ccccc1)c1nc2c(F)cccc2s1	-2.69%	20.6%
CCS(=O)(=O)c1ncc(Cl)c(C(=O)Nc2ccc(C)cc2)n1	1.43%	0.68%
Cc1ccc(CN2CCC(C(=O)Nc3ccc(Oc4cccnc4)cc3)CC2)cc1	7.59%	-0.58%
COCCN(C(=O)CCC(=O)Nc1nccs1)C(C(=O)NC(C)(C)C)c1ccc(C)cc1 (stereo unspecified)	11.2%	5.44%

SMILES	inhibition [1]	inhibition [2]
Cc1c(C)n(Cc2ccccc2)c2ncnc(Cl)c12	19.1%	39.9%
CN=C1CC(SC)=C1c1ccc(C)cc1	-10.3%	1.69%
COc1ccc(CCNc2nnc(Sc3nnnn3-c3ccccc3)s2)cc1OC	5.42%	20.1%
Cn1nnnc1Sc1ncnc2scc(-c3ccc(C#N)cc3)c12	12.5%	30.8%
Fc1ccc(-c2nnc(NC3=NCCCCC3)o2)cc1	-10.8%	31.4%
CC(NC(=O)CCc1nnc(-c2ccc(-c3ccccc3)cc2)o1)c1nc2ccccc2[nH]1 (stereo unspecified)	15.2%	55.9% (active)
Cc1ccc(C(=O)O/N=C(\N)c2ccccn2)cc1	-66.4%	-57%
CN(/C(=N\S(=O)(=O)c1ccccc1)c1ccccc1)c1ccc(O)cc1	-3.87%	-40.4%
CC(=O)Nc1nc(-c2ccc3c(c2)CCN3C(=O)C2CC2)c(C)s1	13.2%	49.3% (active)
Cc1onc(-c2ccccc2Cl)c1C(=O)N1CCC(Cc2ccccc2)CC1	9.05%	10.1%
Cc1ccc(CS(=O)(=O)c2ncc(Cl)c(C(=O)Nc3ccc(OC(F)F)cc3)n2)cc1	76.9% (active)	28.9%
CC(NC(=O)CCc1nnc(-c2ccc(-c3ccccc3)cc2)o1)c1nccs1 (stereo unspecified)	17%	58.5% (active)
Cc1cc(C(=O)CN2C(=O)C(=O)N(Cc3ccccc3)C2=O)c(C)n1-c1ccc2c(c1)OCCO2	-14.1%	-36%
CC[n+]1cccc(-c2nc3ccccc3s2)c1	9.34%	13%
CCOC(=O)COc1ccc(S(=O)(=O)N2CCN(c3ccc(OC)cc3)CC2)cc1	3.67%	-1.53%
O=C(NCc1cccnc1)/C(=C\c1ccc(-c2ccc(Cl)c(Cl)c2)o1)S(=O)(=O)c1ccccc1	75.3% (active)	66.9% (active)
